From PubChem BioAssay (NCI)
Compounds without any hit were thinned out: in the full panel of roughly 83,000, 20% have a hit.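 Each cell line was grown in a 96-well plate and treated with one concentration of compound for 48 hours. Values below 10 were considered active.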 A number with no mark means an inactive call. The source made the active and inactive calls.

Test system: MDA-MB-468 breast
Test: NCI-60 one-dose screen, 48 h (100 = growth as untreated, 0 = no growth, -100 = all killed)
Details: 10 µM unless noted

Row | Compound | growth
1 | Cc1ccc(C2CC(c3ccc(Nc4nc(NCCO)nc(Nc5ccc(Cl)cc5)n4)cc3)=NN2c2cc(Cl)cc(Cl)c2)cc1 (configuration not stated) | 102%
2 | CCCCCCCCCCCC1=NC(C)(C)CN1CCO | 15%
3 | CCN1C(=O)N(CC)C2C1NN=C1SCC(=O)N12 (configuration not stated) | 18.2%
4 | COc1ccc(C2CC(c3ccc4c(c3)OCO4)=NN2C=O)cc1 (configuration not stated) | 93.3%
5 | C[C@H]1[C@H]2C3=CC[C@@H]4[C@@]5(C)C/C(=C/c6ccncc6)C(=O)C(C)(C)[C@@H]5CC[C@@]4(C)[C@]3(C)CC[C@@]2(C(=O)N2CCN(C)CC2)CC[C@@H]1C | 41.1%
6 | C[C@H](NC(=O)c1snnc1C1CC1)c1c(F)cccc1Cl | 99.4%
7 | O=c1c2ccccc2cc2n1CCN=C2c1ccccc1 | 98.4%
8 | CCOC(=O)c1cn2ncnc(Oc3ccc(NC(=O)NCCN4CCN(C)CC4)c(Cl)c3)c2c1C | 45.4%
9 | O=C(O)CCCN1C(=O)CSC1=S | 99.3%
10 | CCCCNc1cc(-c2cn[nH]c2-c2cc(C)cc(OC)c2)nc(-c2cccnc2)n1 | 78.4%
11 | CCNNC(=O)[C@@H]1[C@H](c2cc(OC)c(OC)c(OC)c2)c2cc3c(cc2[C@H](O)[C@H]1CO)OCO3 | 7.05% (active)
12 | Brc1cccc(-c2cc(-c3cnc4c(c3)OCCO4)n[nH]2)c1 | 7.76% (active)
13 | CCc1nn(Cc2ccccc2)c2nc(C)c(CCc3ccccc3)c(Cl)c12 | 88.3%
14 | CC(CCC(=O)O)[C@H]1CCC2C3C(=O)C[C@@H]4CC(=O)CC[C@]4(C)C3CC(=O)[C@@]21C (some centres not stated) | 112%
15 | O=Cc1ccc(-c2cn3ccnc3c(-c3ccc4ncn(Cc5ccccc5)c4c3)n2)cc1 | 105%
16 | COc1ccc(/C(C)=C(\c2ccc(Cl)cc2)c2ccc(OCCN3CCCC3)cc2)cc1F | 37.5%
17 | O=C1/C(=C/c2cc(F)cc(F)c2)Cc2cc3c(cc21)OCO3 | 8.61% (active)
18 | C=C1NC(=O)C(C(C)CC)NC(=O)C2CSCC(NC(=O)CCC(=O)O)C(=O)NC(Cc3ccccc3)C(=O)NC(C)C(=O)NC(CC(C)CC)C(=O)NC(C(=O)NC(Cc3ccccc3)C(=O)N3CCCC3C(=O)N2)C(C)OC(=O)C(CO)NC(=O)C(C(O)COC)N(C)C(=O)C(C(C)C)NC(=O)C(CC(C)CC)NC1=O (configuration not stated) | 0.0436% [6 µM] (active)
19 | Cc1ccc(-c2cc3nc(C(Cl)Cl)nc(-c4ccco4)n3n2)cc1 | -41.3% (active)

Row | Compound | growth
20 | CCOC(=O)c1noc2c1CCc1cn(Cc3cc(OC)cc(OC)c3)cc1-2 | 108%
21 | O=C1C[C@H](N2C(=O)c3ccccc3S2(=O)=O)C2CO[C@@H]1O2 | 80.3%
22 | COc1cc(/C=C/C(=O)c2ccc(N3CCN(C)CC3)cc2)ccc1F | 35%
23 | C=CCn1cc(-c2nc3ccccc3s2)c2cc(-c3ccc4c5c(cccc35)C(=O)N(N)C4=O)ccc21 | 95.4%
24 | CCCCCCCCCOc1c(OC)cc(C2CC(=O)Nc3c2c(C)nn3-c2nc3ccccc3[nH]2)cc1OC (configuration not stated) | -55.6% (active)
25 | CCN(CC)CCNc1nc2ccccc2c2c(=O)c3cc(Cl)ccc3sc12 | 56.2%
26 | N#CC(C#N)C(C#N)C#N | 99.7%
27 | COc1cc(/C=C2\C(=O)Nc3ccc(N(C)C)cc32)cc(OC)c1OC | -2.28% (active)
28 | O=C(CSc1nc2ccccc2c(=O)n1-c1ccccc1)Nc1ccc(C(=O)/C=C/c2ccc(Cl)cc2)cc1 | 121%
29 | O=C1NN(C(=O)c2ccccc2)C(c2ccc(Cl)c(Cl)c2)=C/C1=C\c1ccccc1[N+](=O)[O-] | 53.9% [6.75 µM]
30 | CCNc1nc(N2CC(=O)Nc3cc(OC)ccc32)c2ccccc2n1 | 1.34% (active)
31 | Cc1nc(N)nc2c1CCC(Nc1ccccc1)S2 (configuration not stated) | 100%
32 | Cc1cc(N2CCOCC2)nc(N(CCNc2ccnc3cc(Cl)ccc23)Cc2ccco2)n1 | 23.5%
33 | Cc1cc(-c2cc(OC(=O)c3ccccc3)ccc2Cl)cc2nnc(Nc3ccc(OCCN4CCCC4)cc3)nc12 | 84.3%
34 | CC1CC(O)CC(C)(C)C1 (configuration not stated) | 108%
35 | O=C1C(=O)c2cccnc2-c2ncccc21 | -91% (active)
36 | Cc1sc2nc(NCCc3cccs3)[nH]c(=O)c2c1C | 82.4%
37 | Cc1ccc(S(=O)(=O)c2ccccc2)cc1 | -10.8% (active)
